For 176 sequences, binding signal results are on record in PMC10668032, “Altered binding affinity of SIX1-Q177R correlates with enhanced WNT5A and WNT pathway effector expression in Wilms tumor”.

The full ranking holds about 33,000 sequences; the median of “e-score” is about -0.053, and the highest 2% start at about 0.38. Only a selection was taken, and the highest values are over-represented in it overall.

This assay deals with T1, SIX1 homeodomain (reference allele) (human, UniProt Q15475 108-198).
T1 sequence: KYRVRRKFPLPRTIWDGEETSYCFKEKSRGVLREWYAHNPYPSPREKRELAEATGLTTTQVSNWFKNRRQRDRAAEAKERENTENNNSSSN
Put plainly: universal protein binding microarray; Universal all-10-mer PBM (8x60K, AMADID 030236), 300 nM GST-tagged protein, Alexa Fluor 488 anti-GST; buffer, salt, pH and temperature not stated (as in Berger); high values mean tight binding. To be noted: protein: ivt; tags: N-terminal GST; dsDNA, one strand shown. The essentials: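 Binding was expressed as 8-mer E-scores calculated with the Universal PBM Analysis Suite. The GST-tagged homeodomains, made by in vitro transcription/translation, were applied in duplicate at 300 nM final concentration to universal 'all 10-mer' protein binding microarrays (8×60K format).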
As to CATGATAC, the binding signal was 0.4813 ± 0.00335 E-score.
Under AGGGATAT stands 0.45 ± 0.0188 E-score.
Next, ATATCTTG: 0.271 ± 0.0944 E-score; AGTATATG: 0.207 ± 0.0381 E-score; ATGTATAA: 0.154 ± 0.0486 E-score.
Next, TATCCCCA: 0.35 ± 0.00527 E-score; ATATACGG: 0.305 ± 0.00579 E-score; GCTACCCC: 0.158 ± 0.092 E-score.
Turning to ATCTCAGA, the binding signal was found to be 0.31 ± 0.0258 E-score.
Regarding ATCACATC, the binding signal amounted to 0.284 ± 0.0264 E-score.
Next, CAATACGA: 0.207 ± 0.026 E-score.
Under ATATAGCA stands 0.248 ± 0.0375 E-score; under AAGGTGTC, 0.373 ± 0.0231 E-score; under ATACATGG, 0.3102 ± 0.0018 E-score.
Next, GACACCCA: 0.396 ± 0.0322 E-score; CTGGATTA: 0.177 ± 0.0302 E-score.
As to CGTATGAA, the binding signal was 0.15 ± 0.0134 E-score.
Take ATACGCAC: the binding signal turned out to be 0.254 ± 0.00836 E-score.
Under AGTGTACC stands 0.16 ± 0.0592 E-score; under TATTAAAA, 0.18 ± 0.0684 E-score.
Under ATACTGAA stands 0.173 ± 0.0413 E-score.
In the case of GGGGTATA, the binding signal was 0.441 ± 0.0155 E-score.
As for ATACGTAC, the binding signal worked out at 0.336 ± 0.0217 E-score.
Next, GCATATCA: 0.449 ± 0.0321 E-score; TATCTTCA: 0.251 ± 0.0591 E-score; GGTGTAGA: 0.317 ± 0.04 E-score.
Next, AACGATAC: 0.435 ± 0.0105 E-score.
Under CATTGCGG stands 0.222 ± 0.028 E-score; under ATCACCTG, 0.33 ± 0.0102 E-score.
Consider ATTATATC, for which the binding signal was 0.329 ± 0.0838 E-score.
Under ACAACACC stands 0.23 ± 0.0178 E-score; under TACCTCGA, 0.159 ± 0.0128 E-score.
Next, ACCCGATA: 0.4 ± 0.0453 E-score.
Take ATACGGGA: the binding signal turned out to be 0.367 ± 0.0155 E-score.
Under CCGCTATC stands 0.304 ± 0.0394 E-score.
Under CCTATTGA stands 0.187 ± 0.0453 E-score.
Under ACGGGGGA stands 0.217 ± 0.0264 E-score.
GGGATGAA: the binding signal came to 0.191 ± 0.0459 E-score.
Next, ATCATATC: 0.425 ± 0.033 E-score; ACGATCAG: 0.1967 ± 0.000827 E-score.
Next, AGATATAA: 0.261 ± 0.0786 E-score; GGTCTCAC: 0.203 ± 0.0591 E-score; CACCGATA: 0.374 ± 0.0197 E-score.
In the case of AAGTGATA, the binding signal worked out at 0.397 ± 0.0754 E-score.
Next, GTGTTAGA: 0.214 ± 0.00425 E-score; CATATGCC: 0.162 ± 0.0394 E-score.
Next, ATCTCCAC: 0.204 ± 0.00599 E-score.
Under AAGGTATA stands 0.272 ± 0.131 E-score; under AACACCAT, 0.173 ± 0.0172 E-score.
As for ACTATCGA, the binding signal is 0.263 ± 0.00274 E-score.
Under TATCGAAA stands 0.345 ± 0.0543 E-score; under GTATCAGA, 0.466 ± 0.0136 E-score; under CGATATAC, 0.405 ± 0.0197 E-score.
With GATCCAGC, the binding signal is 0.265 ± 0.0768 E-score.
Under GGATCATA stands 0.433 ± 0.0211 E-score; under ATATGCCG, 0.211 ± 0.0327 E-score.
As to GAGATACA, the binding signal turned out to be 0.332 ± 0.0042 E-score.
Next, CTTATATC: 0.292 ± 0.0136 E-score.
Next, AGATATGA: 0.291 ± 0.0439 E-score; ATCATTTG: 0.244 ± 0.0909 E-score; CTGGGGTC: 0.164 ± 0.0399 E-score.
Under TGTATACA stands 0.3188 ± 0.000346 E-score; under ACGATCAT, 0.186 ± 0.0246 E-score; under GCGTGATA, 0.437 ± 0.0364 E-score.
ATATGCGG: the binding signal worked out at 0.274 ± 0.0261 E-score.
In the case of CGGATATA, the binding signal came out at 0.422 ± 0.00574 E-score.
Under CTTGATCA stands 0.218 ± 0.037 E-score; under ACGGATTG, 0.179 ± 0.0302 E-score; under CGTATATA, 0.253 ± 0.0289 E-score.
Under GGATTAGA stands 0.165 ± 0.00327 E-score.
Under ATATACTG stands 0.299 ± 0.0355 E-score.
Regarding TAACCCGA, the binding signal was 0.213 ± 0.0195 E-score.
Under CGGTGTTA stands 0.312 ± 0.0102 E-score; under CGAATATC, 0.308 ± 0.00674 E-score; under GGGTTAGA, 0.16 ± 0.0278 E-score.
Next, GGAGGATA: 0.387 ± 0.0115 E-score; CGTATCGA: 0.3978 ± 0.00377 E-score; GTCGTATA: 0.186 ± 0.0245 E-score.
Under GGTTATCA stands 0.21 ± 0.00931 E-score; under ACCCGGGA, 0.311 ± 0.0112 E-score; under GCTGTATA, 0.232 ± 0.0591 E-score.
Regarding AACGATCA, the binding signal was determined as 0.2067 ± 0.00118 E-score.
With ATCCTGGG, the binding signal stood at 0.235 ± 0.00999 E-score.
Next, CTTGTATA: 0.213 ± 0.0563 E-score; AGACCCCG: 0.23 ± 0.085 E-score; CATATAGC: 0.162 ± 0.0222 E-score.
Under ATTAGTGA stands 0.152 ± 0.0306 E-score; under AAAGGTAT, 0.337 ± 0.087 E-score.
Next, AGATCCAA: 0.204 ± 0.00278 E-score.
AGATGATC: the binding signal amounted to 0.38 ± 0.0348 E-score.
With CGTGTCAG, the binding signal was found to be 0.202 ± 0.0504 E-score.
Next, GTATCCAC: 0.3951 ± 0.00369 E-score.
Under CACACCGG stands 0.224 ± 0.0376 E-score; under CGGGTATA, 0.365 ± 0.00269 E-score; under GCGTATCA, 0.481 ± 0.00534 E-score.
Under ATATAGGG stands 0.229 ± 0.0134 E-score.
With GATCCCGA, the binding signal stood at 0.377 ± 0.0296 E-score.
Under AGCCGTAT stands 0.292 ± 0.018 E-score.
Under CGATAGGA stands 0.26 ± 0.0286 E-score; under TACTGATA, 0.418 ± 0.0125 E-score; under GATCAAAA, 0.234 ± 0.0678 E-score.
Next, ATACTTAG: 0.205 ± 0.0528 E-score; CAGTATCC: 0.39 ± 0.0154 E-score.
For the sequence CTGTGATC, the binding signal came to 0.328 ± 0.00414 E-score.
Consider ATCATTAG, for which the binding signal stood at 0.281 ± 0.0368 E-score.
Consider CCATATAC, for which the binding signal is 0.29 ± 0.00643 E-score.
Next, AGATATCG: 0.434 ± 0.0383 E-score.
Next, CCGATCCC: 0.412 ± 0.0499 E-score; ACCGATAG: 0.352 ± 0.018 E-score; ACAGGTAT: 0.312 ± 0.0224 E-score.
Under GTATATTA stands 0.267 ± 0.0332 E-score; under GTAACCCA, 0.169 ± 0.0635 E-score; under ATACTGTG, 0.226 ± 0.0353 E-score.
For CGAAGATC, the binding signal amounted to 0.202 ± 0.00878 E-score.
Take ATAAGTAT: the binding signal is 0.235 ± 0.0716 E-score.
Under ATCACTCA stands 0.335 ± 0.0213 E-score.
Under ATCCATGC stands 0.253 ± 0.0158 E-score; under GAATCCCC, 0.23 ± 0.0451 E-score.
Next, GTATCCTA: 0.409 ± 0.00666 E-score; AGGATATG: 0.421 ± 0.00759 E-score; ATAGCTAC: 0.163 ± 0.0342 E-score.
Turning to CAGATATC, the binding signal amounted to 0.456 ± 0.0169 E-score.
Next, AGATCACG: 0.306 ± 0.0143 E-score; GGTAATAC: 0.297 ± 0.025 E-score.
Next, ATGATCGG: 0.294 ± 0.0125 E-score; GCATACAC: 0.155 ± 0.0339 E-score.
Under ATACTAAC stands 0.243 ± 0.00453 E-score; under ATCGTGCC, 0.192 ± 0.00267 E-score.
On to TCCTATCA, for which the binding signal was found to be 0.307 ± 0.0417 E-score.
As to CAGATCGA, the binding signal turned out to be 0.277 ± 0.0349 E-score.
Under ACAGGGTA stands 0.267 ± 0.0137 E-score.
Under ACACCTGT stands 0.277 ± 0.00124 E-score; under AACGATCC, 0.333 ± 0.0104 E-score.
Next, AGCTGGAT: 0.248 ± 0.0399 E-score; ATCACTGG: 0.215 ± 0.00955 E-score; GGGCGATA: 0.347 ± 0.0047 E-score.
As for AGTGAGAC, the binding signal was determined as 0.198 ± 0.0551 E-score.
With GGATAGGA, the binding signal was 0.28 ± 0.0103 E-score.
For GATGAGAC, the binding signal worked out at 0.20672 ± 0.00017 E-score.
Under AATCGGAT stands 0.253 ± 0.0252 E-score; under TACCCCTA, 0.34 ± 0.00513 E-score; under CGGATAGA, 0.355 ± 0.012 E-score.
Next, CGATGCAG: 0.21 ± 0.0529 E-score.
In the case of CCGGCGGA, the binding signal was determined as 0.24 ± 0.0642 E-score.
Turning to ATGCGATC, the binding signal was 0.309 ± 0.0257 E-score.
Under AAACCGAT stands 0.184 ± 0.013 E-score; under TAATATTA, 0.161 ± 0.0729 E-score; under ATGGAGGA, 0.155 ± 0.0279 E-score.
Under AGCGATCA stands 0.206 ± 0.0525 E-score; under TACGCGCA, 0.174 ± 0.0401 E-score; under AGCCCCTA, 0.153 ± 0.0497 E-score.
Under CATCCGAC stands 0.209 ± 0.0838 E-score; under TATCAGGA, 0.397 ± 0.00041 E-score.
In the case of AACGGTGT, the binding signal was 0.253 ± 0.00261 E-score.
In the case of AATTAATA, the binding signal turned out to be 0.191 ± 0.0409 E-score.
Consider TAATCTCA, for which the binding signal came out at 0.186 ± 0.0184 E-score.
Turning to TATAGGGA, the binding signal is 0.206 ± 0.00286 E-score.
Next, GATCGTGC: 0.276 ± 0.0195 E-score.
Under ATGCGATA stands 0.394 ± 0.037 E-score; under ATCACAGC, 0.2757 ± 0.00158 E-score; under ATCATCTC, 0.371 ± 0.00868 E-score.
Regarding GATCTCGC, the binding signal stood at 0.254 ± 0.0311 E-score.
TATGATCA: the binding signal is 0.25 ± 0.0234 E-score.
Next, CATATTAG: 0.191 ± 0.0531 E-score; ATGACACG: 0.289 ± 0.0161 E-score.
Under CCGCATCC stands 0.159 ± 0.0829 E-score; under GGGTATGA, 0.27 ± 0.0161 E-score.
On to ATACTATC, for which the binding signal was 0.401 ± 0.0105 E-score.
With AAGTATCA, the binding signal is 0.461 ± 0.0304 E-score.
Under GATGATGA stands 0.189 ± 0.0213 E-score; under GATATGCC, 0.427 ± 0.0454 E-score; under ATATGCGA, 0.276 ± 0.0349 E-score.
Next, AGGGATAC: 0.4148 ± 0.000559 E-score; AAGATATG: 0.303 ± 0.0441 E-score; CTAATATC: 0.339 ± 0.0352 E-score.
Next, ATATGGGG: 0.4 ± 0.0352 E-score.
